Compound activity from PubChem.
AMA1-RON2 inh = disrupts binding of P. falciparum AMA1 to RON2. AlphaScreen AMA1-biotinylated RON2 peptide binding. Potency, µM (top dose mostly 58.2 µM), without a hit: at the top dose activity change, negative = inhibition, actives largely listed as inhibitors. 360,000 compounds, 0.2% hits;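 also: 0% = vehicle wells and -100% = peptide control; nearly all actives have a fitted effect of over 45% in size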
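AMA1 (3D7) with his tag at 25 nM final met compounds first, then biotinylated RON2 peptide at 25 nM; detection used donor plus acceptor beads, 10 µg/mL apiece, read by AlphaScreen after 30 min at room temperature.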
HCV inhibitor = blocks hepatitis C virus; Huh7.5.1 HCVcc-Cre infection, luciferase reporter, 44 h; Potency, µM (highest dose often 41.8 µM), for the others: at the top dose activity change, negative = inhibition, most hits filed as inhibitors; 340,000 compounds, 3.4% hits
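Cells (1,000/well) were plated 4 h before compound, then infected with HCVcc-Cre virus (~0.5 moi). After 44 h further culture, infection was read as luciferase luminescence following a 15 min substrate incubation at room temperature.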
Pf growth 48h = P. falciparum growth inhibition at 48 hours (one generation) | P. falciparum luciferase growth in erythrocytes, 48 h | Potency, µM (series often up to 28.7 µM), without a hit: top-dose activity change, negative = inhibition, most hits filed as inhibitors | 310,000 compounds, 5.9% hits | AID 504832
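Erythrocytes infected with P. falciparum carrying an integrated firefly luciferase reporter (2% hematocrit, 0.1% parasitemia final) were exposed to compounds in RPMI 1640 with 0.5% Albumax at 37 C, 5% CO2. Growth inhibition was scored as reduced luminescence.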
AmpC inh no detg = blocks E. coli AmpC beta-lactamase in detergent-free assay; AID 485341; AmpC nitrocefin hydrolysis, absorbance 480 nm, 0.0001% Triton; 330,000 compounds, 0.52% hits; Potency, µM (doses to about 57.1 µM), for the others: at the highest dose activity change, negative = inhibition, hits mostly inhibitors; P00811;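 also: plate controls were no compound for no effect and no enzyme for full effect; nearly all actives have a fitted effect of over 20% in size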
Target sequence (P00811 whole entry, looked up): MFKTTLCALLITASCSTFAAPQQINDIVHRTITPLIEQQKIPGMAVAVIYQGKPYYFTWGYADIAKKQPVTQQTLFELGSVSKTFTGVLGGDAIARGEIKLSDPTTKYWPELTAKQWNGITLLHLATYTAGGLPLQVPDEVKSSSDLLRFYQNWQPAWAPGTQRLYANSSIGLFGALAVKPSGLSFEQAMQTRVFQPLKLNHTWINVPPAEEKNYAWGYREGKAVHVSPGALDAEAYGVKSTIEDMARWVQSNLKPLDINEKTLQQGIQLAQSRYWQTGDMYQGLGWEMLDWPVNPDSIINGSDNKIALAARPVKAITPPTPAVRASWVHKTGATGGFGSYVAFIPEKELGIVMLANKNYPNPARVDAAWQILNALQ
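20 mM phosphate pH 7.0 + 0.01% (detergent screen) or 0.0001% Triton X-100; 5.3 nM AmpC reagent; cpd preinc 15 min RT; nitrocefin (800 uM stock) to start; A480 q20 s × 4 min; Activity was normalised to no-enzyme and no-compound control wells.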
Pf growth 96h = inhibits malaria parasite growth, 96 h; P. falciparum luciferase reporter growth, 96 h; Potency, µM (highest dose often 28.7 µM), for inactives: top-dose activity change, negative = inhibition, actives largely listed as inhibitors; 320,000 compounds, 6.9% hits; AID 504834
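96 h incubation, 37 C, 5% CO2, of luciferase-reporter P. falciparum-infected RBCs (2% hematocrit, 0.05% parasitemia final) with test compounds; endpoint luminescence.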
AmpC detergent = blocks E. coli AmpC beta-lactamase in detergent assay; P00811; AmpC hydrolysis of nitrocefin, absorbance 480 nm, 0.01% Triton; Potency, µM (highest dose often 114 µM), for the others: at the highest dose activity change, negative = inhibition, usual class: inhibitors; 370,000 compounds, 0.041% hits;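 also: 0% = no-compound wells and -100% = no-enzyme wells; nearly all actives have a fitted effect of over 25% in size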
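AmpC (5.3 nM in the dispensed reagent) in 20 mM phosphate pH 7.0 with 0.01% (detergent screen) or 0.0001% Triton X-100 was preincubated with compounds for 15 min at room temperature. Nitrocefin was then added from an 800 uM solution, and hydrolysis was followed at 480 nm.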
* marks the source's active call; other numbers are inactive results; ? = inconclusive; · = no result given; [ ] = dose if it differs, or a comment. Rows were chosen to be rich in hits. Some 11% of all compounds tested hit in one or more screens of this group. Calls follow the shape of the dose curve; as a rule, active = well fitted curve in the direction sought with a large enough effect; inconclusive = small, poorly fitted or top-dose-only effect, or another doubt; inactive = no such curve, though single readings can be large; an effect the other way counts as inactive or inconclusive. Unless noted, % is scaled to controls: 0 for no effect and ±100 for the full control effect; potency is read from the fitted curve at half-maximal effect.

SMILES	AMA1-RON2 inh	HCV inhibitor	Pf growth 48h	AmpC inh no detg	Pf growth 96h	AmpC detergent
COc1ccc(CN2CCCCC2c2cccnc2)cc1C (stereo unspecified)	-4.9%	-25.2%	13.1µM*	-12.8%	26.6%	?
Cc1ccccc1NC(=S)N1CCN(Cc2ccccc2)CC1	5.9%	-3.1%	4.6%	-11.3%	1.17µM*	-14.1%
CC(=O)N1c2ccc(C)cc2Sc2c1ccc1ccccc21	?	-9.9%	·	·	·	·
COc1ccccc1N1CCN(C(=O)c2cc(S(=O)(=O)N3CCCCC3)ccc2C)CC1	-8.4%	-12.6%	·	285.1%	·	·
CCOC(=O)c1c[nH]c2cc(OCC(C)C)c(OCC(C)C)cc2c1=O	·	·	0.0536µM*	·	0.0379µM*	·
Cc1ccc(-n2c(SCC(=O)Nc3ccc4c(c3)OCCO4)nc3c([nH]c4ccccc43)c2=O)cc1	·	·	·	·	·	-3.4%
CCN(CC)S(=O)(=O)c1ccc(C)c(NC(=S)N2CCN(c3ccccn3)CC2)c1	-7.5%	22.4µM*	?	25.0%	-25.7%	-11.6%
CCN1CCN(CCCNC(=O)c2ccc3c(c2)NC(=O)/C(=C\c2cccc(C)c2)S3)CC1	0.0%	1.78µM*	?	142.4%	-25.9%	-3.6%
COc1ccc(CN([C@H](C)CO)S(=O)(=O)N(Cc2ccccc2)[C@H](CO)C(C)C)cc1	-4.5%	?	?	65.1%	?	-1.2%
Oc1cc2c(cc1CN1CCN(c3cccc(C(F)(F)F)c3)CC1)CCC2	?	-1.9%	1.65µM*	-20.8%	1.17µM*	?
COc1ccccc1N(C(=O)CNS(=O)(=O)c1ccccc1)C(C(=O)NCc1ccco1)C(C)C (stereo unspecified)	8.7%	11.3%	?	-0.4%	5.22µM*	-16.5%
O=C(c1ccccc1)c1ccc(OCCOCCN2CCN(Cc3ccccc3)CC2)cc1	?	14.1µM*	?	180.0%	26.8%	0.9%
Cc1cccc(CCN2C(Nc3ccccc3)=NC[C@@H]2CC(C)C)c1	9.5%	2.82µM*	10.4µM*	7.0%	?	-9.9%
COc1cccc(OCc2cc(C(=O)NCc3cnc4ccccn34)no2)c1	5.2%	8.91µM*	?	2.8%	?	-1.3%
Cn1c(C(=O)NCc2ccc(F)cc2)cc2c(=O)n(C)c3ccccc3c21	·	·	·	·	·	17.5%
C[C@@H]1[C@H](O)[C@@H](C)/C=C/C=C/C=C/C=C/C=C/C=C/C=C/[C@H](O[C@@H]2O[C@H](C)[C@@H](O)[C@H](N)[C@@H]2O)C[C@@H]2O[C@](O)(C[C@@H](O)C[C@@H](O)[C@H](O)CC[C@@H](O)C[C@@H](O)CC(=O)O[C@H]1C)C[C@H](O)[C@H]2C(=O)O	·	·	-16.1%	·	-13.4%	·
CC1CCN(S(=O)(=O)c2ccc3c(c2)N(CC(=O)NCC(C)c2ccccc2)C(=O)CO3)CC1 (stereo unspecified)	·	·	·	·	·	-11.6%
Cc1ccc(NC(=O)CNC(=O)c2ccc(OC(F)F)cc2)cc1S(=O)(=O)N1CCCCCC1	-1.5%	15.8µM*	·	·	·	·
C=CCSc1nc2ccccc2n1C(=O)/C=C/c1cc(OC)c(OC)c(OC)c1	-1.8%	6.31µM*	?	47.4%	-5.3%	-10.3%
N#CC(C#N)=C/C=C(\Nc1ccc(Cl)cc1)c1ccc(Cl)cc1	23.2%	-13.1%	?	-39.1%	?	-4.7%
COc1ccc2c(C)cc(SCC(=O)Nc3nsc(-c4ccc(C)cc4)n3)nc2c1	31.4%	1.1%	41.5%	-12.5%	88.5%	-19.0%
CN1C(=O)C(C)(C)c2cc(S(=O)(=O)N3CCCC(C(=O)Nc4ccc(Cl)cc4)C3)ccc21 (stereo unspecified)	-6.3%	11.2µM*	?	79.1%	8.6%	-12.5%
CCOC(=O)c1cn(-c2ccccc2CO)c2c(F)c(F)c(F)cc2c1=O	1.9%	7.2%	20.8%	-31.9%	?	-13.5%
CCOc1cc(C2NCc3ccccc3-n3cccc32)ccc1O (stereo unspecified)	?	-5.6%	2.62µM*	-7.0%	-25.6%	-0.4%
CCCNC(=O)C(=O)Nc1ccc2c(c1)N(S(=O)(=O)c1cccs1)CCC2	-11.7%	?	1.1%	-24.7%	55.5%	-8.3%
SMILES	AMA1-RON2 inh	HCV inhibitor	Pf growth 48h	AmpC inh no detg	Pf growth 96h	AmpC detergent
O=C(Nc1ccc(F)cc1)c1ccc(-n2cnc3cccnc32)cc1	·	·	·	·	·	23.2%
COc1ccc(/C=C2/Sc3ccc(C(=O)NCCCN4CCOCC4)cc3NC2=O)cc1OC	-15.1%	7.94µM*	?	169.3%	?	4.9%
COC(=O)c1c(NC(=O)COc2cc(C)c(Cl)c(C)c2)sc2c1CCCC2	·	·	·	·	·	14.6%
COc1ccc(C(=O)Nc2ccccc2C(=O)NC(Cc2ccc(O)cc2)C(=O)NNC(=O)c2ccc(C)cc2)cc1 (stereo unspecified)	101.4%	-24.5%	?	-14.6%	?	-18.3%
Nc1ccc(Nc2ccccc2N)cc1	1.4%	11.2µM*	?	-31.7%	-24.2%	?
CCOc1ncccc1C(=O)Nc1ccc(C)c(S(=O)(=O)N2CCCCCC2)c1	32.8%	14.1µM*	13.1µM*	82.3%	?	-19.3%
Cc1ccc(C(=O)c2oc3ccccc3c2NC(=O)c2cc(-c3ccccc3)on2)cc1F	·	·	·	·	·	15.9%
C=C(Cl)COc1ccc2c(CCC)cc(=O)oc2c1	20.2%	10µM*	·	-7.4%	?	1.4%
Cc1ccc(CNC(=O)CN(c2ccc(C(C)C)cc2)S(=O)(=O)c2c(C)noc2C)cc1	0.7%	-9.2%	-7.7%	15.7%	10.4µM*	1.7%
COc1ccc(-n2ncc(C(=O)Nc3ccc4c(c3)OCCO4)c2C2CCN(C(=O)OC(C)(C)C)CC2)cc1	·	·	·	·	·	-1.9%
O=C(CN(Cc1ccco1)C(=O)CNS(=O)(=O)c1ccc(Cl)cc1)NCc1ccco1	-10.4%	3.6%	-3.3%	-6.5%	?	2.2%
Cc1cc(C)n(-c2nc(NCC(C)O)c3c4c(sc3n2)COC(C)(C)C4)n1 (stereo unspecified)	40.1%	-12.6%	?	-1.6%	?	8.1%
CN1CCC[C@@H]1c1cccnc1	·	·	-6.0%	·	15.1µM*	·
CCOc1ccc(-c2cc(CCCC(=O)NCCc3cc(OC)c(OC)c(OC)c3)no2)cc1	·	·	·	·	·	-13.0%
Cc1cc(C)cc(-n2c(C)cc(/C=N/NC(=O)c3ccncc3)c2C)c1	39.5%	-14.6%	?	12.2%	?	3.1%
Cc1ccc(S(=O)(=O)CCC(=O)NC2CCCCC2)cc1	-0.2%	5.9%	?	-7.8%	?	?
COc1ccc(NC(=O)c2cc(C3CC3)nc3c2cnn3C(C)C)cc1OC	0.7%	10µM*	?	64.3%	14.7µM*	3.8%
O=C(COc1ccc(Br)cc1)N1CCN(c2ccc([N+](=O)[O-])c(N3CCCCC3)c2)CC1	-21.0%	?	-20.2%	-1.1%	?	?
Cc1cccc(Cn2c(C)c(CNC3CCCCCC3)c(C(=O)O)c2C)c1	·	·	·	·	·	-6.1%
